# Records with an inconclusive call do not appear. Values without a mark were called inactive. Activity calls are given as the source filed them. The call rests on the fitted dose curve; in most records, active means well fitted curve in the direction sought with a large enough effect; inconclusive means small, poorly fitted or top-dose-only effect, or another doubt; inactive means no such curve, though single readings can be large or run the other way.
# Biological target: phosphoglycerate mutase (Leishmania major) (UniProt Q4Q090)
# Sequence (Q4Q090 1-553): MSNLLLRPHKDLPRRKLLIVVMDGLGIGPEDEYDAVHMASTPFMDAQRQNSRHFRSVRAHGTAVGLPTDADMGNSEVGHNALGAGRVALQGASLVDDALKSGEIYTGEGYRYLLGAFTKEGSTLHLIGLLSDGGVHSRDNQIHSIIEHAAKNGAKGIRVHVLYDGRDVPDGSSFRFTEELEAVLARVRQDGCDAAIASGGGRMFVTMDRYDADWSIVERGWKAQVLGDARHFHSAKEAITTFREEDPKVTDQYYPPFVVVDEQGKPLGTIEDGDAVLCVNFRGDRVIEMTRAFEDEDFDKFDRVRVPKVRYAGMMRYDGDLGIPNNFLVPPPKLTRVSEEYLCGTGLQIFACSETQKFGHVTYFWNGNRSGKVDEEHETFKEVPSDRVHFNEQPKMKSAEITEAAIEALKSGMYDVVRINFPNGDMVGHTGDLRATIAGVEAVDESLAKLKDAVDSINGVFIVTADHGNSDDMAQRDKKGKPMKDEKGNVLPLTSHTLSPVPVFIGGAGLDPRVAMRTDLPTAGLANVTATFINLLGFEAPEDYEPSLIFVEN
# Assay: qHTS Validation Assay to Find Inhibitors of Phosphoglycerate Mutase (AID 504548)
# Conditions: biochemical enzyme activity; series mostly up to 57.5 µM; activity change, negative = inhibition: at the top concentration
# Excerpt: NIH Molecular Libraries Probe Production Network [MLPCN]
# NIH Chemical Genomics Center [NCGC]
# PI Name: Malcolm Walkinshaw, University of Edinburgh
# Several species of the Trypanosomatidae family of parasitic protozoans cause a spectrum of diseases throughout the tropical and subtropical world. Sleeping sickness, caused by two subspecies of Trypanosoma brucei, is endemic to areas of sub-Saharan Africa, while Chagas disease, a manifestation of Trypanosoma cruzi infection, is prevalent throughout Central and South America. In addition, many species of Leishmania are responsible for a range of cutaneous and visceral diseases, causing ulcers, destructive lesions and kalaazar, a lethal infection of the viscera. Collectively, these organisms infect 30 million people worldwide (~500 million live in endemic areas), and account for ~130,000 deaths annually. Given their debilitating and prevalent nature, trypanosomatid parasites impose a heavy medical, economic and social burden on entire populations, primarily in the developing world. The problem is further exacerbated by the fact that existing treatments have progressed little in the past 50 years, and current drugs show high toxicity and poor efficacy.
# Blood-stream stages of T. brucei are entirely dependent on glycolysis as a source of ATP, and the tricarboxylic acid cycle and oxidative phosphorylation are both repressed. Glycolysis in axenically cultured T. cruzi, representing the intracellular pathogenic stage, is also essential for these parasites. […] Previous studies have shown that the glycolytic enzyme, phosphoglycerate mutase (PGAM), is a viable target for drugs to kill these parasites. […] Furthermore, the cobalt centers present within PGAM are only found in trypanosomatid and plant PGAMs, and are known to be required for activity, thereby providing an additional target. Moreover, trypanosomatid PGAMs are completely different from the enzyme that performs the same function in humans: the parasite and host enzymes share no structural or even mechanistic features; specificity is therefore unlikely to be an issue.
# NCGC Assay Protocol Summary:
# Briefly, 3ul of substrate buffer (all columns) are dispensed into Greiner white solid bottom 1536-well assay plates. Compounds are then transferred via Kalypsys pin tool equipped with 1536-pin array (10nl slotted pins, V&P Scientific, San Diego, CA). Following addition of compound, 1ul of Lm PGAM (1.25nM final concentration, columns […]) is added to initiate the reaction; columns 3-4 receive only TEA buffer as negative controls. The plates are then incubated at room temperature for 45 minutes. Kinase-GloPlus reagent is added (2ul) and plates incubated for 10 minutes, before being transferred to a ViewLux high-throughput CCD imager (PerkinElmer) wherein single end-point measurements of luminescence are acquired using a clear filter. All reagents are diluted in an assay buffer consisting of 100 mM TEA (pH 7.6), 5 mM MgCl2 and 0.01% Tween-20.
# On the % scale 0 is the no-effect control and ±100 the full control effect.
SMILES,"activity change, negative = inhibition [%]",outcome
CN(C)CCC=C1c2ccccc2C=Cc2ccccc21,-6.05,–
COc1ccccc1OCCNCC(O)COc1cccc2[nH]c3ccccc3c12 (stereo not given),-5.56,–
C[C@H]1c2cccc(O)c2C(O)=C2C(=O)[C@]3(O)C(O)=C(C(N)=O)C(=O)[C@@H](N(C)C)[C@@H]3[C@@H](O)[C@@H]21,-2.51,–
CC(C)NCC(O)COc1ccc(CCOCC2CC2)cc1 (stereo not given),1.2,–
N[C@@H](Cc1c[nH]c2ccc(O)cc12)C(=O)O,12.7,–
COc1ccc(CCN(C)CCCC(C#N)(c2ccc(OC)c(OC)c2)C(C)C)cc1OC (stereo not given),0.387,–
Nc1ccn([C@H]2CC[C@@H](CO)O2)c(=O)n1,4.65,–
O=C(C1CCCCC1)N1CC(=O)N2CCc3ccccc3C2C1 (stereo not given),-2.84,–
O=C1N(c2ccccc2)c2ccccc2C1(Cc1ccncc1)Cc1ccncc1,3.62,–
CCCNCC(O)COc1ccccc1C(=O)CCc1ccccc1 (stereo not given),-0.777,–
Fc1ccc([C@@H]2CCNC[C@H]2COc2ccc3c(c2)OCO3)cc1,6.16,–
Cc1ccc(C(=O)Nc2ccc(S(=O)(=O)O)c3cc(S(=O)(=O)O)cc(S(=O)(=O)O)c23)cc1NC(=O)c1cccc(NC(=O)Nc2cccc(C(=O)Nc3cc(C(=O)Nc4ccc(S(=O)(=O)O)c5cc(S(=O)(=O)O)cc(S(=O)(=O)O)c45)ccc3C)c2)c1,10.7,–
CCOC(=O)c1ncn2c1CN(C)C(=O)c1cc(F)ccc1-2,-6.5,–
NCCS(=O)(=O)O,-0.0189,–
CN(C)C(=O)C(CCN1CCC(O)(c2ccc(Cl)cc2)CC1)(c1ccccc1)c1ccccc1,15.8,–
CN(Cc1cnc2nc(N)nc(N)c2n1)c1ccc(C(=O)N[C@@H](CCC(=O)O)C(=O)O)cc1,0.101,–
Cc1cn([C@H]2C[C@H](N=[N+]=[N-])[C@@H](CO)O2)c(=O)[nH]c1=O,0.385,–
Clc1ccc2nsnc2c1NC1=NCCN1,-10.7,–
COc1cc2nc(N3CCN(C(=O)c4ccco4)CC3)nc(N)c2cc1OC,-4.23,–
Cc1cc(C(C)(C)C)cc(C)c1CC1=NCCN1,1.82,–

SMILES,"activity change, negative = inhibition [%]",outcome
COc1ccccc1N1CCN(CC(O)COc2cccc3ccccc23)CC1 (stereo not given),11.4,–
Nc1c2c(nc3ccccc13)CCCC2,-4.47,–
CC(C(=O)O)c1cccc(C(=O)c2ccccc2)c1 (stereo not given),0.141,–
CCCCc1oc2ccccc2c1C(=O)c1cc(I)c(OCCN(CC)CC)c(I)c1,11.8,–
Cn1c(=O)c2[nH]cnc2n(C)c1=O,6.16,–
Nc1nc2c(ncn2COC(CO)CO)c(=O)[nH]1,12,–
CC(COc1ccccc1)N(CCCl)Cc1ccccc1 (stereo not given),16.9,–
CN(C)c1nc(N(C)C)nc(N(C)C)n1,-3,–
Cn1ccc2cc3c(cc21)CCN3C(=O)Nc1cccnc1,-5.44,–
CN1C(C(=O)Nc2ccccn2)=C(O)c2ccccc2S1(=O)=O,2.36,–
CCC1(c2ccccc2)C(=O)NCNC1=O,9.21,–
O=c1c(-c2ccc(O)cc2)coc2cc(O)cc(O)c12,-6.26,–
CN1CCC(=C2c3ccccc3C=Cc3ccccc32)CC1,5.59,–
COc1cc2c(c(OC)c1OC)-c1ccc(OC)c(=O)cc1[C@@H](NC(C)=O)CC2,1.04,–
CN1C2CCC1CC(OC(=O)C(CO)c1ccccc1)C2 (stereo not given),–,inactive
CC(CCc1ccc(O)cc1)NCCc1ccc(O)c(O)c1 (stereo not given),-4.04,–
CC(C)C(=O)Nc1ccc([N+](=O)[O-])c(C(F)(F)F)c1,12.8,–
NC(=O)OCC(COC(N)=O)c1ccccc1,2.68,–
Cc1cnc(C(=O)NCCc2ccc(S(=O)(=O)NC(=O)NC3CCCCC3)cc2)cn1,9.23,–
COc1cc2nc(N3CCN(C(=O)C4COc5ccccc5O4)CC3)nc(N)c2cc1OC (stereo not given),-9.63,–
